# Test results taken from PubChem BioAssay (NCATS).
# Records with an inconclusive call do not appear. Active and inactive are the calls of the source. Unless noted, the call rests on the fitted dose curve; in most records, active means well fitted curve in the direction sought with a large enough effect; inconclusive means small, poorly fitted or top-dose-only effect, or another doubt; inactive means no such curve, though single readings can be large; an effect the other way counts as inactive or inconclusive.
# What was measured:
# [1] = target: Lysosomal acid glucosylceramidase (Homo sapiens) (UniProt P04062); experiment: Glucocerebrosidase-p2 (AID 348; in the data active means potency below about 10 µM; further: potency means the concentration at half of the fitted maximal effect); details: purified GBA, blue fluorogenic substrate, 40 min
# Lysosomal acid glucosylceramidase (Homo sapiens), sequence (P04062 whole entry, looked up): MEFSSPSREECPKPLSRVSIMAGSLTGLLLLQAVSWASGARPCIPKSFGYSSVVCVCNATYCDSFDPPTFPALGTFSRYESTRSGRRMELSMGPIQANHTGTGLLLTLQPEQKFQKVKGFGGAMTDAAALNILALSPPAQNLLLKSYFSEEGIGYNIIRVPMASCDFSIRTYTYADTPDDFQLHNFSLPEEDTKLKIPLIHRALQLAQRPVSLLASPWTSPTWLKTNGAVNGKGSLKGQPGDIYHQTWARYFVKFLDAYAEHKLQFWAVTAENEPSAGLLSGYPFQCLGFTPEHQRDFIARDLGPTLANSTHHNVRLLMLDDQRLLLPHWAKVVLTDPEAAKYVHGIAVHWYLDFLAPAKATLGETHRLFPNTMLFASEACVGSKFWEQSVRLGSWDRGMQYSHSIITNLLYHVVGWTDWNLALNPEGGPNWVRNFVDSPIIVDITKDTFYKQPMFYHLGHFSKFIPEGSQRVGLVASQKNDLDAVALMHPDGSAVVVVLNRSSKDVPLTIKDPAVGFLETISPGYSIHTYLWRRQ
# Method in brief: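 Compounds titrated from 0.6 nM upwards against 0.2 nM enzyme in pH 5.9 citric acid/KH2PO4, taurocholate, tween-20; blue fluorogenic substrate 80 uM, 40 min room temperature, stopped and read Ex 365/Em 440 for AC50.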
# [2] = AP1 Signaling Pathway (AID 357; active means well fitted curve in either direction with a large enough effect, not every such curve was filed as active;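 further: ME-180 reporter cells stimulated with EGF at its EC50 level; on the % scale 0 is the no-effect control and ±100 the full control effect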); details: ME-180 AP-1-bla reporter, EGF-induced, beta-lactamase ratio, 5 h; at 7.69 µM (top of the series) unless noted
# Method in brief: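 Modulation of EGF-driven AP-1 transcription was assessed with a beta-lactamase reporter in ME-180 cells. Compound and EC50 EGF were co-incubated 5 hours at 37 °C before 2.5-hour CCF4 loading at room temperature and dual-emission reading.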
# [3] = target: Cytochrome P450 1A2 (Homo sapiens) (UniProt P05177); experiment: p450-cyp1a2 (AID 410; calls by dose curve; further: potency means the concentration at half of the fitted maximal effect;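 on activity change, negative = inhibition: -100% = full effect of reference inhibitor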); details: recombinant CYP1A2, luciferin-ME demethylation, luminescence; series mostly up to 57 µM
# Cytochrome P450 1A2 (Homo sapiens), sequence (P05177 whole entry, looked up): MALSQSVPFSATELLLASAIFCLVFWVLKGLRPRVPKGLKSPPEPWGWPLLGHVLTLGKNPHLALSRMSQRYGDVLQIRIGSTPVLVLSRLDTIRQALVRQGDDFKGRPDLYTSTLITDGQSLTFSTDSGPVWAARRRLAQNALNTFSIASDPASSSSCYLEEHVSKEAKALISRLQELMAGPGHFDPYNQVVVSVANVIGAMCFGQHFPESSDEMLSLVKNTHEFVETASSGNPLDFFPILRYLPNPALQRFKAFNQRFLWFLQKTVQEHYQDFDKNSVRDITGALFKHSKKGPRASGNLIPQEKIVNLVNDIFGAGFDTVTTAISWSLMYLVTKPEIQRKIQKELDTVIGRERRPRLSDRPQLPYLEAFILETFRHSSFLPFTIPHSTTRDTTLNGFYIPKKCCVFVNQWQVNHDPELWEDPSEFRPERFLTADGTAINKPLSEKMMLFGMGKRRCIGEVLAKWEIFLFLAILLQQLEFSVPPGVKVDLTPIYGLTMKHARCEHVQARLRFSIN
# Method in brief: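 Inhibition was calculated relative to 57 uM furafylline (full inhibition). The reaction used human CYP1A2 at 20nM with Luciferin-ME at its Km, 100uM, driven by an NADPH-regenerating system for 60 min at room temperature.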
# [4] = NFAT Signaling Pathway (AID 444; active means well fitted curve in either direction with a large enough effect, not every such curve was filed as active;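 further: carbachol stimulus at about its EC50 of 1 µM final; on the % scale 0 is the no-effect control and ±100 the full control effect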); details: Jurkat NFAT-bla M1, carbachol, beta-lactamase ratio, 5 h; at 7.69 µM (top of the series) unless noted
# Method in brief: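 Jurkat cells carrying an NFAT-driven β-lactamase reporter and co-transfected muscarinic M1 receptor were treated with compound plus carbachol (1 uM final, an EC50 level) for 5 h at 37 °C. CCF4 loading followed for 1 h at RT; 460/530 nm ratio gave %activity.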
# [5] = Stat Signaling Pathway (AID 446; active means well fitted curve in either direction with a large enough effect, not every such curve was filed as active;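 further: ME-180 cervical cancer cells given 40 pM IL-6 alongside compound; SIE-controlled beta-lactamase reporter measured as 460/530 nm FRET emission ratio; on the % scale 0 is the no-effect control and ±100 the full control effect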); details: ME-180 SIE beta-lactamase reporter, IL-6 stimulated, 5 h; at 7.69 µM (top of the series) unless noted
# Method in brief: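 ME-180 SIE-bla cells; overnight plating; cpd + IL-6 40 pM, 5 h, 37 C; LiveBLAzer 2.5 h RT; 460/530 nm emission ratio. Normalized to 300 pM IL-6 and 125 nM JAK inhibitor controls.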
# [6] = target: Glucocorticoid receptor (Homo sapiens) (UniProt P04150); experiment: GR-GFP Redistribution (AID 450;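 active means compounds whose dose series gives a full or clear partial fitted curve of increased nuclear translocation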; further: potency means the concentration at half of the fitted maximal effect); details: U2OS GR-GFP nuclear translocation, laser cytometry, 2 h
# Glucocorticoid receptor (Homo sapiens), sequence (P04150 whole entry, looked up, the tested form may be a part): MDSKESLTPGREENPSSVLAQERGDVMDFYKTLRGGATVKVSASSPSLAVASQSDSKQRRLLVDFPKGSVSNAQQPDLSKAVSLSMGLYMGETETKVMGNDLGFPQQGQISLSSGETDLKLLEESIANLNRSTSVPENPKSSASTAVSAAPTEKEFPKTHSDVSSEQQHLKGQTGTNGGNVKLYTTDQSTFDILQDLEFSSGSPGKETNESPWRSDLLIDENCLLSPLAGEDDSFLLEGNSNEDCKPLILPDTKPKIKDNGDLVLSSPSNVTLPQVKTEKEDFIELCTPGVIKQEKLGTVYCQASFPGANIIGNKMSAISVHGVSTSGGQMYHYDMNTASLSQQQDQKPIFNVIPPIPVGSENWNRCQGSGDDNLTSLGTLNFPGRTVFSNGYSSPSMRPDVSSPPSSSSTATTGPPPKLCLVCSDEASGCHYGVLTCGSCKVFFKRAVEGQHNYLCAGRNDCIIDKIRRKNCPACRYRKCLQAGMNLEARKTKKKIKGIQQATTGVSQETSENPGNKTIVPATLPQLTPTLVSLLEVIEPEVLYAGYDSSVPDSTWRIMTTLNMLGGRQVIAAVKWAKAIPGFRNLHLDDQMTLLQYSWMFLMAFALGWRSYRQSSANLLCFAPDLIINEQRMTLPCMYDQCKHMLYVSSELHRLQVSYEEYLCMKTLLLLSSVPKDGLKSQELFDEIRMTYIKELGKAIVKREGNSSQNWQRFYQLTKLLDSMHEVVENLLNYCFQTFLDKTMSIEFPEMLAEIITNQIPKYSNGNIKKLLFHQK
# [7] = target: Glucocorticoid receptor (Homo sapiens) (UniProt P04150); experiment: GR-EFC Redistribution (AID 451; calls by dose curve; further: potency means the concentration at half of the fitted maximal effect); details: CHO-K1 GR-EFC translocation, beta-gal luminescence, 2 h
# Method in brief: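 CHO-K1 cells stably expressing nuclear-localized β-gal enzyme acceptor and GR fused C-terminally to the enzyme donor fragment; ligand-driven nuclear translocation restores β-gal by complementation. Compounds titrated up to 46 uM final, 2 h at 37 °C; luminescence read.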
# [8] = target: Mitogen-activated protein kinase 10 (Mus musculus) (UniProt Q61831); experiment: JNK3 AlphaScreen Assay (AID 530; active means well fitted curve in either direction with a large enough effect, not every such curve was filed as active;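 further: kinase came from lysate of stimulated human HepG2 cells; signal reports phosphorylation of biotinylated GST-cJun 1-79 at Ser73 with 10 µM ATP; on the % scale 0 is the no-effect control and ±100 the full control effect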); details: JNK3 lysate, c-Jun phosphorylation; series mostly up to 57.1 µM
# Method in brief: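 JNK3 came from HepG2 lysates pre-activated with IL-1beta and TNF-alpha and phosphorylated biotinylated GST-cJun (1-79) at 10 uM ATP, pH 7.6, room temperature. Compounds were titrated. AlphaScreen signal used anti-phospho-cJun (Ser73) antibody.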
# [9] = target: 3',5'-cyclic-AMP phosphodiesterase 4B (Homo sapiens) (UniProt Q07343); experiment: qHTS Assay for Inhibitors of PDE-IV (AID 607; active means well fitted activation curve with a large enough effect in the main read-out, with a control signal flat, not every such curve was filed as active; further: % of control where 0% means no effect); details: HEK293 ACTOne CNG channel cells, membrane potential fluorescence; series mostly up to 22.9 µM
# 3',5'-cyclic-AMP phosphodiesterase 4B (Homo sapiens), sequence (Q07343 whole entry, looked up): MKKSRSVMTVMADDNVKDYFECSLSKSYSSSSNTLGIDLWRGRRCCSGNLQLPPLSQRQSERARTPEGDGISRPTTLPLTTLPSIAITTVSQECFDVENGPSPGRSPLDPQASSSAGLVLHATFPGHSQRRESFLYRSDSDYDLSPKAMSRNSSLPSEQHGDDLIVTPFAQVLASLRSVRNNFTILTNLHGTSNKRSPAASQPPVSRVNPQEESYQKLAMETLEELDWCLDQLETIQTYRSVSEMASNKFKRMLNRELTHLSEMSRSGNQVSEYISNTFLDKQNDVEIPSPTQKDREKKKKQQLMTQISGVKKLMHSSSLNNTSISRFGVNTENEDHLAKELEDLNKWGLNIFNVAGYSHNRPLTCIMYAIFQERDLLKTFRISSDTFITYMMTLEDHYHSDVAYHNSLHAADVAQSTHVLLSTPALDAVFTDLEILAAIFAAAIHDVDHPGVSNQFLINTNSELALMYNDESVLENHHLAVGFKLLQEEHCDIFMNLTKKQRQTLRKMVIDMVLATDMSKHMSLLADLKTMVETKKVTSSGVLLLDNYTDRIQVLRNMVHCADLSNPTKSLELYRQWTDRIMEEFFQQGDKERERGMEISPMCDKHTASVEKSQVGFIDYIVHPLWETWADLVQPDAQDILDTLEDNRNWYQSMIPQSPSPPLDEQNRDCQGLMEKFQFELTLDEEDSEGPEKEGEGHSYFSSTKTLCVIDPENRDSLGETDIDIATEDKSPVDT
# Method in brief: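 ACTOne HEK293 cells carry a modified cAMP-gated CNG channel and express endogenous PDE4; plated 1000 cells/well, compounds up to 22.9 uM final. Membrane-potential dye fluorescence (ex 535/em 590) was read; parental cells received 10 uM forskolin + 100 uM RO 20-1724.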
# [10] = target: Cytochrome P450 3A4 (Homo sapiens) (UniProt P08684); experiment: qHTS Assay for Inhibitors and Substrates of Cytochrome P450 3A4 (AID 884); details: recombinant CYP3A4, Luciferin-PPXE luminescence; series mostly up to 57.1 µM; further: potency means the concentration at half of the fitted maximal effect; nearly all actives have a fitted effect of over 50% in size
# Cytochrome P450 3A4 (Homo sapiens), sequence (P08684 whole entry, looked up): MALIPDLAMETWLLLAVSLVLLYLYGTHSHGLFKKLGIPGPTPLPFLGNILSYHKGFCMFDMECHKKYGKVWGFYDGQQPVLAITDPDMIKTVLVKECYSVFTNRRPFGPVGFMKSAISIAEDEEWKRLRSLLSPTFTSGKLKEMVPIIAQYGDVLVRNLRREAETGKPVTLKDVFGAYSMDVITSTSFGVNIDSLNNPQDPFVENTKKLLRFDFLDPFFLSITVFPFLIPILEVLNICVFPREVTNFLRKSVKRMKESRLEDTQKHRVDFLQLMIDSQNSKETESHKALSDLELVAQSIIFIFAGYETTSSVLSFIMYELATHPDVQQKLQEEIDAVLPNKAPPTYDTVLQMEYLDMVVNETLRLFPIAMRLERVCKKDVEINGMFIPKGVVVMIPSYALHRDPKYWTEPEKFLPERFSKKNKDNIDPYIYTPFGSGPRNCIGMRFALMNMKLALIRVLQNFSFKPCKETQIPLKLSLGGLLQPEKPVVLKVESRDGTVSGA
# Method in brief: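 20 nM human CYP3A4 with 25 uM Luciferin-PPXE (at KM) in 200 mM KPO4, preincubated 10 min with compound; NADPH regeneration started a 60 min RT reaction. Luciferin detected by luminescence, normalized to 57 uM ketoconazole as full inhibition.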
# [11] = target: Cytochrome P450 3A4 (Homo sapiens) (UniProt P08684); experiment: qHTS Assay for Activators of Cytochrome P450 3A4 (AID 885); details: recombinant CYP3A4, Luciferin-PPXE luminescence, 60 min; series mostly up to 57.1 µM; further: nearly all actives have a fitted effect of over 65% in size
# Method in brief: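 20nM CYP3A4 + 25uM Luciferin-PPXE (=KM), 200mM KPO4; cpd 10 min RT; NADPH regen, 60 min RT; stop w/ detection buffer, 20 min; luminescence. Normalized to 57 uM ketoconazole.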
# [12] = qHTS Assay for Lipid Storage Modulators (AID 1519; calls by dose curve); details: Drosophila S3 cells, BODIPY lipid droplet/cell ratio, laser cytometry, cells loaded with oleic acid; for activity change, negative = inhibition: at 57.5 µM (top of the series)
# Method in brief: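 Cells seeded at 5,000 per well were treated with compounds over a concentration series and loaded with oleic acid (400 uM, as added). Lipid droplet fluorescence (488 nm excitation, 500-530 nm channel) was read by laser-scanning cytometry and normalized to 20 uM Triacsin C.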
# [13] = target: Dual specificity protein kinase CLK4 (Homo sapiens) (UniProt Q9HAZ1); experiment: qHTS Assay for Inhibitors of CDC-like Kinase 4 (Kinase-Glo Assay) (AID 1770); details: recombinant Clk4, Kinase-Glo ATP depletion luminescence; series mostly up to 66.7 µM; further: on the % scale 0 is the no-effect control and ±100 the full control effect; nearly all actives have a fitted effect of over 65% in size
# Dual specificity protein kinase CLK4 (Homo sapiens), sequence (Q9HAZ1 whole entry, looked up): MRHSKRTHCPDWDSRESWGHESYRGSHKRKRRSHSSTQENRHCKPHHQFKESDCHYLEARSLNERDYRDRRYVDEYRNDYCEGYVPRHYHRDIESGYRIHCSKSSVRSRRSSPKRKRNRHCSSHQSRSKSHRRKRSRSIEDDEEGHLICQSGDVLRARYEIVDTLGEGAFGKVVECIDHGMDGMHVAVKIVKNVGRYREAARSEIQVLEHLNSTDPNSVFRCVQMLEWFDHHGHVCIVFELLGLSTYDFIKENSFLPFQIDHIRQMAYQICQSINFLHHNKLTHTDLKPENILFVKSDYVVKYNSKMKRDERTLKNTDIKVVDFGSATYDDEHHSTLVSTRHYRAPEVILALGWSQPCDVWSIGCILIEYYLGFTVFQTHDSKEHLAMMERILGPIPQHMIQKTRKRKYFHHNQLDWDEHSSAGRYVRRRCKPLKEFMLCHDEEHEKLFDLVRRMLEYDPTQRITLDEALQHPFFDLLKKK
# Method in brief: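 Substrate mix (RS peptide 100 uM, ATP 1 uM) dispensed, compound pinned in, then Clk4 added to 25 nM final. Incubated 4.5 h at RT; Kinase-Glo reagent added, luminescence read after 5 min.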
# [14] = target: Dual specificity protein kinase CLK4 (Homo sapiens) (UniProt Q9HAZ1); experiment: qHTS Assay for Inhibitors of CDC-like Kinase 4 (ADP-Glo Assay) (AID 1771); details: recombinant CLK4, ADP-Glo luminescence; series mostly up to 80 µM; further: on the % scale 0 is the no-effect control and ±100 the full control effect; nearly all actives have a fitted effect of over 70% in size
# Method in brief: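 Kinase reaction: Clk4 at 25 nM, RS repeat peptide substrate at 100 uM, ATP at 1 uM, 1 hr, room temperature. Product ADP detected as luciferase signal via ADP-Glo.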
# [15] = target: Dual specificity protein kinase CLK4 (Homo sapiens) (UniProt Q9HAZ1); experiment: qHTS Assay for Inhibitors of CDC-like Kinase 4 (ADP-FP Assay) (AID 1795); details: Transcreener ADP fluorescence polarization; series mostly up to 50 µM;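 further: recombinant human CLK4 phosphorylating RS repeat peptide at 1 µM ATP; on the % scale 0 is the no-effect control and ±100 the full control effect; nearly all actives have a fitted effect of over 60% in size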
# Method in brief: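 Clk4 6.25 nM; RS peptide 100 uM; ATP 1 uM; 25 mM Tris pH 7.5, 10 mM MgCl2; 1 h reaction. ADP detected via antibody/orange tracer FP displacement; TG003 positive control.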
# [16] = target: Ubiquitin carboxyl-terminal hydrolase 1 (Homo sapiens) (UniProt O94782); experiment: Inhibitors of USP1/UAF1: Pilot qHTS (AID 504865); details: purified USP1/UAF1, Ub-rhodamine cleavage fluorescence; series mostly up to 54.9 µM;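 further: rhodamine fluorescence freed from ubiquitin-rhodamine substrate followed over time; top concentration of the series differs between compounds; on the % scale 0 is the no-effect control and ±100 the full control effect; nearly all actives have a fitted effect of over 35% in size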
# Ubiquitin carboxyl-terminal hydrolase 1 (Homo sapiens), sequence (O94782 whole entry, looked up): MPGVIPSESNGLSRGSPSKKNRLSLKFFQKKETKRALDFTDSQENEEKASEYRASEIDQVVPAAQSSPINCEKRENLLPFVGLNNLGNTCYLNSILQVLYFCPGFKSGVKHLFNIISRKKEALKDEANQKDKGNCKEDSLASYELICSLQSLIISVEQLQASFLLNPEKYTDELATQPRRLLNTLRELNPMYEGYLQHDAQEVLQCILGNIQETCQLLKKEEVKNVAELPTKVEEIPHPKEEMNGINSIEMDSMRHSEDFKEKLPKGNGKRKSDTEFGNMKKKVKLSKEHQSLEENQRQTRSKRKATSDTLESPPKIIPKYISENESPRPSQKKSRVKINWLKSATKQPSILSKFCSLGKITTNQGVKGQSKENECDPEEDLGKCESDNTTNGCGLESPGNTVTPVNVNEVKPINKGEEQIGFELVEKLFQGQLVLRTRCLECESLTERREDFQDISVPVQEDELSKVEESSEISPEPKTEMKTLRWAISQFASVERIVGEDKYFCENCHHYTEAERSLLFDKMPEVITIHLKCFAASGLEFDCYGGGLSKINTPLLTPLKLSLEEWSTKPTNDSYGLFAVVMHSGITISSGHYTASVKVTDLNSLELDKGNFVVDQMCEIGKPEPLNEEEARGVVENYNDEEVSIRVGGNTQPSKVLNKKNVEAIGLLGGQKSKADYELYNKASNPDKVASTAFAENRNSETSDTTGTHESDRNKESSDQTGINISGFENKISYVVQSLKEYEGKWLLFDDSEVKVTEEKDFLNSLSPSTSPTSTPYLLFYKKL
# Method in brief: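 In 50mM HEPES pH 7.8 containing 0.5mM EDTA, 1mM TCEP, 0.1 mg/ml BSA and 0.01% Tween-20, 1nM USP1/UAF1 is exposed to compound for 15 min, then Ub-Rho (150nM final) is added and fluorescence is read over time.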
# [17] = Primary qHTS for small molecule stabilizers of the endoplasmic reticulum resident proteome: Secreted ER Calcium Modulated Protein (SERCaMP) assay (AID 1508630); details: SH-SY5Y GLuc-SERCaMP (Gaussia luciferase released on ER calcium loss) secretion, thapsigargin, luminescence; series mostly up to 38.4 µM; further: on the % scale 0 is the no-effect control and ±100 the full control effect
# Method in brief: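 GLuc-SERCaMP-expressing SH-SY5Y cells, pretreated 16 h with compound, are challenged with thapsigargin to empty ER calcium stores; after 4 h, coelenterazine is added directly to the medium and luminescence is imaged.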
# [18] = measured here: cell count channel max response
# [19] = measured here: lipid channel max response
SMILES,Potency [1],"activity change, negative = inhibition [2]",Potency [3],"activity change, negative = inhibition [4]","activity, negative = inhibition [5]",Potency [6],Potency [7],outcome [8],Potency [9],Potency [10],Potency [11],"activity change, negative = inhibition [12]","max response [12, 18] [%]","max response [12, 19] [%]",Potency [13],Potency [14],Potency [15],Potency [16],Potency [17]
COCCNc1ncncc1-c1c(C)noc1C,> 11.4 µM (inactive),8.31% (inactive),inactive,-1.26% (inactive),0.118% (inactive),> 46 µM (inactive),> 46 µM (inactive),inactive,inactive,5.01 µM (active),inactive,3.6% (inactive),19.7,24.5,inactive,inactive,inactive,inactive,inactive
O=c1c(-c2cc(F)cc(F)c2)nc2cnc(N3CCOCC3)nc2n1C[C@H]1CCCO1,> 11.4 µM (inactive),10.4% (inactive),2.51 µM (active),-16% (inactive),0.32% (inactive),> 9.22 µM (inactive),> 46 µM (inactive),inactive,inactive,–,–,5.53% (inactive),8.91,13.4,inactive,inactive,inactive,inactive,inactive
Cn1cc(-c2nc3cnc(N4CCOCC4)nc3n(C3CC3)c2=O)c2ccccc21,> 11.4 µM (inactive),-18.1% (inactive),3.16 µM (active),-15.3% (inactive),11.5% (inactive),> 9.22 µM (inactive),> 46 µM (inactive),inactive,inactive,–,inactive,8.36% (inactive),17.1,23.9,inactive,inactive,inactive,inactive,inactive
NCCn1c(=O)c(CCc2ccccc2)nc2cncnc21,> 11.4 µM (inactive),-1.99% (inactive),12.6 µM (active),-4.68% (inactive),-4.77% (inactive),> 9.22 µM (inactive),> 46 µM (inactive),inactive,inactive,–,inactive,4.81% (inactive),26.7,29.9,inactive,inactive,inactive,inactive,inactive
COc1cccc(Cn2c(=O)c(-c3cccs3)nc3cnc(N(C)C)nc32)c1,> 11.4 µM (inactive),-9.34% (inactive),15.8 µM (active),23.2% (inactive),11.2% (inactive),> 9.22 µM (inactive),> 46 µM (inactive),inactive,inactive,–,inactive,3.91% (inactive),25.6,27.3,inactive,inactive,inactive,inactive,inactive
